# Measurements taken from the supplement of paper PMC8728848.
# About 410 targets per protein were measured; listed, in parts, are those with the strongest signals and a random draw of the rest.
# B1: BT3172pd (Bacteroides thetaiotaomicron) (protein)
# chain: MLPLRAEHYYYKQISLKEGLPSNVRCILRDEQGFIWIGTKAGLGKFDGHQLKRYKHQANDPHSLLHNLIYQIAEDKQHNIWILTEKGIARYQQQSNNFTFPTDEEGNYITAYSFCLVPDGILFGGKDRIYKYSYKDSSLRLLQYFNANSFKITALSVWDSKTLLCCSRWTGLYLVDLQTGEHRRPPFDCGPEITSMITDSKNRIWIAPYSGGLRCYSRDGKLSASYTTHNSSLSNDIVLSLAEREEQLWIGTDGGGINILHPETGEISQLEYIPGRENYSLPANSILCLHNDYNNNVWAGSTCNGLISIREVSMKTYTDVVPGNDRGLSNGTVRSLYRQSPDSIWIGTDGGGINLFSPHTEKFTHYSSTWGDKVAFISGFTPGKLLISLFSKGVFVFNPATGEKQPFTIIDKETTTRLCNRGKSVNLYQNTPNTVLFLGDHIYQYHLKEKKFSTITEEEGKDIVGTLVPFDHQENLTYINDIKHIYELDDQTSRLKTVFECYTDTVISSVSHDEQGHFWIGSNFGLIHYDPVLKSRTLVPTNLFTEINMVLCDQKGKVWIGVDNMLFAYFIKEQKFVLFGESNGAIQNEYLPNARLVNEQGDAYIGGVKGMLRIDGQLLLNTSEMPELQLLDITINGESANHEWYNHPAKISVPWNSNISIRIMSREEDIFRQKIYRYQIEGLNNEYTESYNPELVIRSLLPGSYRIMASCTAKDGSWIPDQQVLELTVLPPWYRTHHHHHH
# Columns and labels:
# Assay in all cases: glycan array binding signal (z-score within array); higher = stronger binding
# Details in all cases: glycan notation: IUPAC condensed, linker removed
# [1] = biological target: GalNAc3S(b1-4)[Fuc(a1-3)]GlcNAc
# Method in brief: (§1)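 Negative Z-scores can be read as non-binding. The Z-score is calculated within each array and then averaged across arrays of one protein sequence at different concentrations or buffers and across linkers. Arrays, 3228 in all, were curated from the Consortium for Functional Glycomics database and kept only where the protein sequence was available.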
# [2] = biological target: Glc(a1-6)Glc(a1-6)Glc(a1-6)Glc
# Method in brief: as §1
# [3] = biological target: GlcA3S(b1-3)Gal(b1-4)GlcNAc(b1-2)Man
# Method in brief: as §1
# [4] = biological target: GlcNAc(a1-4)Gal(b1-4)GlcNAc(b1-3)Gal(b1-4)GlcNAc
# Method in brief: as §1
# [5] = biological target: GlcNAc(b1-2)[GlcNAc(b1-6)]Man(a1-6)[GlcNAc(b1-4)][GlcNAc(b1-2)Man(a1-3)]Man(b1-4)GlcNAc(b1-4)GlcNAc
# Method in brief: as §1
# [6] = biological target: GlcNAc(b1-3)Gal(b1-4)GlcNAc(b1-3)Gal(b1-4)GlcNAc(b1-2)[GlcNAc(b1-3)Gal(b1-4)GlcNAc(b1-3)Gal(b1-4)GlcNAc(b1-6)]Man(a1-6)[GlcNAc(b1-3)Gal(b1-4)GlcNAc(b1-3)Gal(b1-4)GlcNAc(b1-2)Man(a1-3)]Man(b1-4)GlcNAc(b1-4)[Fuc(a1-6)]GlcNAc
# Method in brief: as §1
# GlcNAc(b1-3)GalNAc = biological target: GlcNAc(b1-3)GalNAc
# Method in brief: as §1
# Man(a1-3)[Man(a1-6)]Man = biological target: Man(a1-3)[Man(a1-6)]Man
# Method in brief: as §1
# [7] = biological target: Man(a1-3)[Man(a1-6)]Man(b1-4)GlcNAc(b1-4)GlcNAc
# Method in brief: as §1
# [8] = biological target: Neu5Ac(a2-3)Gal(b1-3)[Fuc(a1-4)]GlcNAc
# Method in brief: as §1
# [9] = biological target: Neu5Ac(a2-3)Gal(b1-3)[GlcNAc(b1-6)]GalNAc
# Method in brief: as §1
# Neu5Ac(a2-3)Gal(b1-4)Glc = biological target: Neu5Ac(a2-3)Gal(b1-4)Glc
# Method in brief: as §1
# [10] = biological target: Neu5Ac(a2-3)Gal(b1-4)GlcNAc(b1-2)[Neu5Ac(a2-3)Gal(b1-4)GlcNAc(b1-4)]Man(a1-3)[GlcNAc(b1-4)][Neu5Ac(a2-3)Gal(b1-4)GlcNAc(b1-2)[Neu5Ac(a2-3)Gal(b1-4)GlcNAc(b1-6)]Man(a1-6)]Man(b1-4)GlcNAc(b1-4)GlcNAc
# Method in brief: as §1
# [11] = biological target: Neu5Ac(a2-3)Gal(b1-4)GlcNAc(b1-3)GalNAc
# Method in brief: as §1
# [12] = biological target: Neu5Ac(a2-3)Gal(b1-4)GlcNAc(b1-6)[Gal(b1-3)]GalNAc
# Method in brief: as §1
# [13] = biological target: Neu5Ac(a2-3)Gal(b1-4)GlcNAc6S
# Method in brief: as §1
# [14] = biological target: Neu5Ac(a2-3)Gal(b1-4)[Fuc(a1-3)]GlcNAc(b1-2)Man
# Method in brief: as §1
# [15] = biological target: Neu5Ac(a2-3)Gal6S(b1-4)GlcNAc
# Method in brief: as §1
# Neu5Ac(a2-6)Gal = biological target: Neu5Ac(a2-6)Gal
# Method in brief: as §1
# [16] = biological target: Neu5Ac(a2-6)Gal(b1-4)GlcNAc(b1-2)Man(a1-6)[Gal(b1-4)GlcNAc(b1-2)Man(a1-3)]Man(b1-4)GlcNAc(b1-4)GlcNAc
# Method in brief: as §1
# [17] = biological target: Neu5Ac(a2-6)Gal(b1-4)GlcNAc(b1-3)Gal(b1-4)GlcNAc(b1-2)Man(a1-3)[Neu5Ac(a2-6)Gal(b1-4)GlcNAc(b1-3)Gal(b1-4)GlcNAc(b1-2)Man(a1-6)]GalNAc
# Method in brief: as §1
# [18] = biological target: Neu5Ac(a2-6)Gal(b1-4)GlcNAc(b1-3)Gal(b1-4)GlcNAc(b1-6)[Gal(b1-3)]GalNAc
# Method in brief: as §1
# [19] = biological target: Neu5Ac(a2-6)Gal(b1-4)GlcNAc(b1-3)[Neu5Ac(a2-6)Gal(b1-4)GlcNAc(b1-6)]GalNAc
# Method in brief: as §1
# [20] = biological target: Neu5Ac(a2-6)Gal(b1-4)GlcNAc(b1-6)GalNAc
# Method in brief: as §1
# [21] = biological target: Neu5Ac(a2-8)Neu5Ac(a2-3)Gal(b1-4)GlcNAc
# Method in brief: as §1
# [22] = biological target: Neu5Ac(b2-6)Gal(b1-4)GlcNAc
# Method in brief: as §1
# Neu5Ac(b2-6)GalNAc = biological target: Neu5Ac(b2-6)GalNAc
# Method in brief: as §1
binder,measurement,setting,value
B1,glycan array binding signal (z-score),[1],6.05
same,glycan array binding signal (z-score),[2],0.665
same,glycan array binding signal (z-score),[3],-0.286
same,glycan array binding signal (z-score),[4],-0.207
same,glycan array binding signal (z-score),[5],-0.604
same,glycan array binding signal (z-score),[6],-0.268
same,glycan array binding signal (z-score),GlcNAc(b1-3)GalNAc,3.09
same,glycan array binding signal (z-score),Man(a1-3)[Man(a1-6)]Man,-0.387
same,glycan array binding signal (z-score),[7],0.075
same,glycan array binding signal (z-score),[8],-0.042
same,glycan array binding signal (z-score),[9],-0.406
same,glycan array binding signal (z-score),Neu5Ac(a2-3)Gal(b1-4)Glc,4.78
same,glycan array binding signal (z-score),[10],-0.441
same,glycan array binding signal (z-score),[11],0.355
same,glycan array binding signal (z-score),[12],-0.43
same,glycan array binding signal (z-score),[13],2.43
same,glycan array binding signal (z-score),[14],-0.094
same,glycan array binding signal (z-score),[15],0.228
same,glycan array binding signal (z-score),Neu5Ac(a2-6)Gal,4.96
same,glycan array binding signal (z-score),[16],0.765
same,glycan array binding signal (z-score),[17],-0.692
same,glycan array binding signal (z-score),[18],6.02
same,glycan array binding signal (z-score),[19],5.76
same,glycan array binding signal (z-score),[20],0.094
same,glycan array binding signal (z-score),[21],-0.788
same,glycan array binding signal (z-score),[22],-1.02
same,glycan array binding signal (z-score),Neu5Ac(b2-6)GalNAc,0.736
